Laboratory results: PubChem BioAssay AID1851 (National Center for Advancing Translational Sciences (NCATS), 2009)
Out of some 16,000 compounds screened, about 5,800 (36%) were called active. Not shown: some 23% with an inconclusive outcome. The list shows a part of the results. Unmarked numbers belong to inactive results. The call rests on the fitted dose curve; in most records, active means well fitted curve in the direction sought with a large enough effect; inconclusive means small, poorly fitted or top-dose-only effect, or effect the other way; inactive means no such curve, though single readings can be large or run the other way.

The molecules below were run against Cytochrome P450 2C19 (Homo sapiens) (UniProt P33261) (assay: Cytochrome panel assay with activity outcomes). Conditions: recombinant CYP, pro-luciferin dealkylation, luminescence, p450-cyp2c19; series mostly up to 57.1 µM.
Sequence of Cytochrome P450 2C19 (Homo sapiens) (P33261 whole entry, looked up): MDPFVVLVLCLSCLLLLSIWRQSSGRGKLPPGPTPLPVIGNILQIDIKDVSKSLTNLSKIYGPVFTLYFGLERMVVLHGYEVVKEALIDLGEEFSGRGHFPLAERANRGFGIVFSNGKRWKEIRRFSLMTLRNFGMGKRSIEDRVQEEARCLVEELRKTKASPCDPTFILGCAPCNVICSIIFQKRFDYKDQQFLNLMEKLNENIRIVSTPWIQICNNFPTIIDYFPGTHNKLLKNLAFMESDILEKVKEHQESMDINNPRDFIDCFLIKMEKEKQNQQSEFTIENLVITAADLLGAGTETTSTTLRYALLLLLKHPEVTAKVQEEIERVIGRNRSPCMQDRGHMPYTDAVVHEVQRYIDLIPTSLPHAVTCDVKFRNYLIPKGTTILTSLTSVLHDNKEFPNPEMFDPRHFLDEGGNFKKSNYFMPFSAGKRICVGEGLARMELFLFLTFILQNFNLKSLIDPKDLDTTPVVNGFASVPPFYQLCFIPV
On the % scale 0 is the no-effect control and ±100 the full control effect.

Structure (SMILES) | AC50 | activity, negative = inhibition
CS(=O)(=O)Nc1cccc(-c2ccc3ncnc(NC4CCNCC4)c3c2)c1 | inactive | 
Cc1ccnc(NS(=O)(=O)c2ccc(N)cc2)n1 | inactive | 
O=C(NNc1nc2ccccc2s1)C1CC1 | 15.8 µM (active) | 
O=C(N/C(=C\c1cccnc1)C(=O)N1CCOCC1)c1cccc(Br)c1 | inactive | 
C[C@@H]1CCCC(CC(=O)O)(CC(=O)O)C1 |  | 9.85% [at 11.4 µM]
O=C(Nc1ccccc1Cl)c1ccccc1Cl | 20 µM (active) | 
Fc1ccc(SCCc2ccncc2)cc1 | 0.447 µM (active) | 
Cc1ccc(CNC(=O)Cn2c(=O)oc3ccccc32)o1 | 3.55 µM (active) | 
CCCCCCCCCCCCCCC[C@H](O)[C@H](N)CO | inactive | 
O=C(CCCn1c(=S)[nH]c2ccc(Br)cc2c1=O)NCC1CCCO1 (centres undefined) | 3.55 µM (active) | 
O=C(c1cc(C(F)(F)F)cc(C(F)(F)F)c1)N1CCC2(CC1)CCN(c1ccccn1)CC2 | inactive | 
CSc1ccc(CNc2ccccc2)cc1 | 0.631 µM (active) | 
O=C1c2cccnc2C(O)N1C1CCCCC1 (centres undefined) | inactive | 
O=c1c2ccccc2nc2n1CCc1c-2[nH]c2ccccc12 | inactive | 
O=C(CCn1nc(-c2ccc(Cl)cc2)ccc1=O)NCc1ccccn1 | inactive | 
CCCC[C@@H]1C[C@H]1C(NC(=O)c1ccccc1)c1ccccc1C(F)(F)F (some centres undefined) | 0.501 µM (active) | 
CNc1oc(-c2ccc(Cl)cc2)nc1C#N | 11.2 µM (active) | 
N[C@@H](Cc1ccc(O)c(O)c1)C(=O)O | inactive | 
CO[C@@H]1COC(=O)[C@@H](CCSC)NC(=O)C/C=C\[C@@H](C)COC(=O)CCC[C@H]1C |  | -34.5% [at 11.4 µM]
COc1ccc([C@@H](Nc2ncccn2)c2cc3c(cc2O)OCO3)cc1 | 0.316 µM (active) | 
Cc1c(NC(=O)CSc2nnnn2C)c(=O)n(-c2ccccc2)n1C | inactive | 
CCCc1cc(=O)oc2cc(OCc3cc(OC)c(OC)c(OC)c3)c(Cl)cc12 | inactive | 
O=C(CNCCO)N1CCc2ccccc21 | inactive | 
COc1ccccc1C(=O)NC(=S)N1CCCc2ccccc21 | 2 µM (active) | 
COC(=O)N1CCC2(CCN(Cc3cc(C(F)(F)F)cc(C(F)(F)F)c3)CC2)CC1 | inactive | 
COCCn1c(=O)c(-c2cccs2)nc2cnc(N3CCN(C)CC3)nc21 | inactive | 

Structure (SMILES) | AC50 | activity, negative = inhibition
CCCCSc1nc(C)cc(NC(=S)Nc2ccc(OC)cc2)n1 | 2.51 µM (active) | 
COc1cc(C2C(C#N)=C(N)OC3=C2C(=O)CCC3)cc(OC)c1OC(=O)N1CCOCC1 (centres undefined) | inactive | 
Nc1nc(Cl)nc2c1ncn2[C@@H]1O[C@@H](COP(=O)(O)OP(=O)(O)OP(=O)(O)O)[C@@H](O)[C@H]1O | inactive | 
NC(N)=Nc1nc(CCN2C(=O)c3ccccc3C2=O)cs1 | 2.82 µM (active) | 
COc1ccccc1CC(=O)Nc1cc2oc3ccccc3c2cc1OC | 6.31 µM (active) | 
O=C(CN(c1ccccc1)S(=O)(=O)c1ccccc1)NCCSCc1ccco1 | 8.91 µM (active) | 
COc1ccc2oc(=O)c(C(=O)Oc3ccc(NC(C)=O)cc3)cc2c1 | 15.8 µM (active) | 
CC1(C)CC(=O)c2c(Cc3ccccc3)n[nH]c2C1 | 15.8 µM (active) | 
Cc1ccccc1N1C(=O)c2cc(S(N)(=O)=O)c(Cl)cc2N[C@H]1C | inactive | 
CCOc1ccc(NC(=O)C(=O)NCC2CCCN2CC)cc1 (centres undefined) | inactive | 
CC(C)NC[C@@H](O)COc1ccc(COCCOC(C)C)cc1 | inactive | 
O=C(O)[C@@H]1[C@@H](C(=O)NCc2ccncc2)[C@@H]2C=C[C@@H]1O2 |  | 9.32% [at 11.4 µM]
NCCOB(c1ccccc1)c1ccccc1 | inactive | 
O=C(/C=C/c1ccc2c(c1)OCO2)NCCSCc1cccc(Cl)c1 | 3.16 µM (active) | 
O=C(NOC(=O)c1cc(Br)ccc1Cl)c1cccs1 | inactive | 
CN(Cc1ccco1)c1ncnc2ccc(-c3cccnc3)cc12 | 7.94 µM (active) | 
CC(C)(C)[Si](C)(C)c1c2c(nc3ccc(OCc4ccccc4)cc13)-c1cccc(=O)n1C2 | inactive | 
Cc1ccc2c(c1)N(CC(=O)NC1CCCc3ccccc31)C(=O)CO2 (centres undefined) | 2.51 µM (active) | 
COc1cccc(Cn2c(=O)c(-c3cccs3)nc3cncnc32)c1 | 5.01 µM (active) | 
COC(=O)c1c(-c2ccc3ccccc3c2)csc1NC(=O)Cc1ccc(OC)c(OC)c1 | 1.41 µM (active) | 
CCSc1nc2c(c(=O)[nH]1)C(c1ccncc1)C(C(=O)OC(C)C)=C(C)N2 (centres undefined) | 0.708 µM (active) | 
COc1ccc(-c2nc3cnc(N(C)C)nc3n(C[C@H]3CCCO3)c2=O)cc1 | inactive | 
COC(=O)CC[C@@H](C)[C@H]1CC[C@H]2[C@H]3CC[C@H]4C[C@@H]5CC[C@@]4(C)C3(O5)[C@@H](Br)[C@@H](Br)[C@@]12C |  | -31% [at 11.4 µM]
Cc1cc(O)c(C(C)C)cc1C1(c2cc(C(C)C)c(O)cc2C)OC(=O)c2ccccc21 | 3.16 µM (active) | 
COc1c(Cl)cc(Cl)cc1CNCCNCCO | inactive | 
CC(C)NC[C@H](O)c1ccc2ccccc2c1 | inactive | 

Structure (SMILES) | AC50 | activity, negative = inhibition
Cc1ccc(SCc2ccc(C(=O)Nc3cc([N+](=O)[O-])ccc3C)cc2)cc1 | inactive | 
Cn1cccc1C(=O)N1CCC2(CC1)CN(Cc1ccc(C#N)cc1)C2 | inactive | 
CC(C)OC(=O)CN1CCN(C2c3ccccc3-c3ccccc32)CC1 | 7.08 µM (active) | 
O=C1Nc2ccccc2/C1=N/c1sc2c(c1C(=O)NCCc1ccccc1)CCCC2 | 2.51 µM (active) | 
CCOC(=O)/C(C(N)=NCCCO)=C(/O)c1ccccc1 | inactive | 
CC(=O)Nc1cccc(N2C(=O)CCC2=O)c1 | inactive | 
O=C(NCCNC[C@@H](O)COc1ccc(O)cc1)N1CCOCC1 | inactive | 
O=c1c2ccc([N+](=O)[O-])c3cccc(c32)c2nc3ccccc3n12 | inactive | 
O=C(CCN1C(=O)C2C3C=CC(C3)C2C1=O)NCCN1CCCc2ccccc21 (centres undefined) | 28.2 µM (active) | 
COc1ccc(CNc2ncncc2-c2ccccc2OC)c(OC)c1 | 2 µM (active) | 
Nc1nc(SCC(=O)O)[nH]c(=O)c1N |  | 25.5% [at 11.4 µM]
OC(c1ccccc1)(c1ccc(F)cc1)C(c1ccccc1)N1CCOCC1 (centres undefined) | 2.82 µM (active) | 
Cc1cnc(C(=O)OCC(=O)NC(C)C)cn1 | inactive | 
C=C(C)COc1ccc(-c2n[nH]c(C)c2-c2ccc(OC)cc2)c(O)c1 | 2.24 µM (active) | 
CCc1ccc2c(-c3cccc(Cl)c3)nc(=O)n(CC)c2n1 | inactive | 
CCCn1c(N)[n+](CC(=O)c2ccco2)c2ccccc21 | inactive | 
O=S(=O)(c1ccc(Cl)s1)N1CCc2ccccc2C1 | 0.708 µM (active) | 
O=C(O)NCC1CCCCC1 (tested in a mixture with another compound) |  | -22.4% [at 11.4 µM]
Cc1ccc(Nc2nc(-c3sc(NC(=O)c4ccc([N+](=O)[O-])cc4)nc3C)cs2)cc1 | 1.26 µM (active) | 
O=[N+]([O-])c1nccn1C[C@H](O)CN1CCCCC1 |  | 22.6% [at 11.4 µM]
O=C(O)[C@@H]1CCCN1 |  | 19.4% [at 11.4 µM]
O=C(Nc1ccc2c(c1)OCCO2)c1cccc2nc3ccccc3nc12 | 4.47 µM (active) | 
Cc1cccc(CNc2nc(-c3ccoc3)nc3ccccc23)c1 | 7.94 µM (active) | 
CCCCN1C(=O)NC(NC(=O)c2ccco2)(C(F)(F)F)C1=O (centres undefined) | 8.91 µM (active) | 
Cc1cc(Cl)ccc1OCC(=O)Nc1nc(N)nc(N)n1 |  | 8.03% [at 11.4 µM]
CCOC(=O)CCCN |  | 31.2% [at 11.4 µM]

Structure (SMILES) | AC50 | activity, negative = inhibition
CCC/C=C(\CCC)C(NC(=O)c1ccc(C(F)(F)F)cc1)c1ccc(C(F)(F)F)cc1 (centres undefined) | inactive | 
COC(=O)C1Cc2c([nH]c3ccccc23)CN1 (centres undefined) | 3.98 µM (active) | 
c1cncc(-c2cncnc2-n2ccnc2)c1 | inactive | 
COc1ccc(-c2nc3cnc(Nc4cccc(OC)c4)nc3n(Cc3cccs3)c2=O)cc1 | inactive | 
COc1ccc(C(=O)Nc2ccc(OCC(F)(F)C(F)F)c(C(F)(F)F)c2)cc1OC | 14.1 µM (active) | 
Nc1nnc(SCCOc2cccc(Br)c2)s1 | 3.98 µM (active) | 
N#Cc1cccc(NC(=O)N2CCCC3(CCN(C(=O)c4csnn4)CC3)C2)c1 | inactive | 
CC(C)n1nnnc1-c1cc(Cl)cc(Cl)c1 | 7.94 µM (active) | 
CC(C)CO[C@H](c1ccc2c(c1)OCO2)[C@H](C)Br | 0.0631 µM (active) | 
CCC(=O)N1CCN(C(=O)c2ccccc2)CC1 | inactive | 
Cc1cccc(CNc2ccnc(-c3ccccc3Cl)n2)c1 | 1.26 µM (active) | 
COC(=O)c1ccc(OCC2c3cc(OC)c(OC)cc3CCN2C(=O)C2CC2)cc1 (centres undefined) | 2.51 µM (active) | 
CCN(CC)C(=O)Cn1cnc([N+](=O)[O-])n1 | inactive | 
O=C(NCCc1c[nH]c2ccccc12)[C@@H]1C[C@H]1[C@@H](NP(=O)(c1ccccc1)c1ccccc1)c1ccccc1 | 6.31 µM (active) | 
CCOC(OCC)P(=O)(O)CCCNCc1ccc(Cl)c(Cl)c1 | inactive | 
CCCOc1ccc(-c2nc(N)n[nH]2)cc1 | inactive | 
Cc1ccccc1OCC(=O)NC(=S)Nc1ccc(N2CCOCC2)c(Cl)c1 | inactive | 
CCOc1cc(/C=N/NC(=O)CNc2cccc(C)c2)ccc1OC(=O)c1ccccc1 | 10 µM (active) | 
Cc1nn(C)c(Cl)c1NC(=O)OCc1ccc(Cl)cc1Cl | 2.24 µM (active) | 
CC1CCC(C(=O)O)([C@H](Br)C(=O)O)CC1 (some centres undefined) |  | -0.894% [at 11.4 µM]
CCOc1ccc(Cc2nccc3cc(OCC)c(OCC)cc23)cc1OCC |  | 8.39% [at 25.6 µM]
CCn1c2ccccc2c2cc(NS(=O)(=O)c3ccccc3C)ccc21 | 0.282 µM (active) | 
CC(C)CCNC1=NCCCCC1 | inactive | 
NNc1nncc2ccccc12 | inactive | 
O=c1c(-c2nnc(SCc3ccc(Cl)cc3Cl)o2)cccn1Cc1ccccc1 | 1.26 µM (active) | 
O=C(Cn1nnc(-c2ccccc2)n1)OCc1ccccc1 | 3.98 µM (active) | 
